An excerpt weighted towards active compounds, which were near 1.2% of everything screened.
LANA-H2B inh: blocks KSHV LANA binding to histone H2A/H2B. Q9QR71. cell-free LANA-H2A/H2B peptide, fluorescence polarization. inhibition, % (test concentration not listed). hit rate 0.6% among 320,000. AID 2629; in the data active = inhibition mostly above about 10%, no sharp cut-off; inactive = mostly below about 6.7%
Yeast superoxide: caloric restriction mimetics inhibiting age-related superoxide in yeast. S. cerevisiae aged cells, superoxide DHE fluorescence; stronger effect = lower value. superoxide response (% of plate mean), % at 10 µM. hit rate 0.18% among 330,000;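 active = superoxide response under a set limit, about three screen SD below normal, cut at about 65% in these data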;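 note: yeast aged for seven days with compound at 30 °C before DHE staining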
HDAC3 inhib: inhibitors of human histone deacetylase 3 | O15379 | recombinant HDAC3, fluorogenic peptide/trypsin coupled, fluorescence | inhibition, % at 8.3 µM | hit rate 0.15% among 320,000; in the data active = inhibition above about 26%, passing the limit was not always enough; inconclusive = no clear call, values can overlap the other calls
HIF act: HIF pathway transcriptional activation | U2OS HRE-luciferase reporter, luminescence; normalized: DMSO 0%, desferrioxamine 100% | activation, % at 7.5 µM (by protocol) | hit rate 0.32% among 300,000 | AID 1910;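 active = mean activation of at least 10% of the iron chelator positive control signal, with at least half of replicates also reaching 10%; inconclusive = mean and replicate majority disagree about reaching 10%; inactive = mean and most replicates under 10%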
Large screens that a line does not name were inactive.

CCn1c(O)c(/C=C2\C=NN=C2c2ccc(C)cc2)sc1=S	none
O=C(NC1CC2CCCC(C1)N2Cc1ccco1)NC12CC3CC(CC(C3)C1)C2 (stereo unspecified)	none
CCC(C(=O)NC1CC1)n1nc(C)c2c(C)n(-c3ccccc3)nc2c1=O (stereo unspecified)	LANA-H2B inh 19
O=C1CCCC2=C1C(c1ccccc1O)C1=C(CCCC1=O)O2	none
O=C(CN1C(=O)C2CC=CCC2C1=O)NCC1COc2ccccc2O1 (stereo unspecified)	LANA-H2B inh 51
CCOC(=O)C(C)C(C)=O (stereo unspecified)	LANA-H2B inh 15 (no result: HIF act)
COc1ccc(/C(C)=N/NC(=O)c2cc(-c3cccnc3)nc3ccccc23)cc1	none
CCN(CC(=O)Nc1c(F)cccc1F)C(=O)c1ccc(C#N)cc1	none (no result: HDAC3 inhib)
COc1ccc(S(=O)(=O)N2CCCCC2)cc1NC(=O)COC(=O)c1ccco1	none (no result: HIF act)
Cc1cc(C)cc(NC(=S)NC(=O)Cc2ccccc2)c1	none
CCOC(=O)C1CCCN(C(=O)c2ccc3nc(-c4ccc(OC)c(OC)c4)c(-c4ccc(OC)c(OC)c4)nc3c2)C1 (stereo unspecified)	none
COc1ccc(C(CC(=O)Nc2cc(OC)cc(OC)c2)n2cccc2)cc1 (stereo unspecified)	none
O=C(NCc1ccco1)c1ccc(Cl)c(S(=O)(=O)N2CCCC2)c1	none (no result: HIF act)
Clc1c(CSc2nc3ccccc3o2)nc2sccn12	HIF act 10.0
CCOC(=O)COc1ccc(Br)cc1C1NC(=O)NC(C)=C1C(=O)NCc1ccccc1 (stereo unspecified)	LANA-H2B inh 66.6
CC(=O)C(Cc1ccccc1)NC(=O)CN1CCN(Cc2ccccc2)CC1 (stereo unspecified)	none
Cc1c(Cc2ccccc2)c(=O)oc2c(CN(C)C)c(O)c(Cl)cc12	LANA-H2B inh 5.7
c1ccc(Cc2nnc(-c3ccccc3)o2)cc1	HIF act 9.7
O=C(O)CSCCC(=O)Nc1ccc(F)cc1	LANA-H2B inh 28
O=S(=O)(Nc1cccc(S(=O)(=O)N2CCCCC2)c1)c1ccccc1F	none (no result: HIF act)
Cc1cccnc1NC(=O)c1ccc2c(c1)OCCO2	none
COc1ccc(C(CC(=O)Nc2ccccc2OC)n2cccc2)cc1 (stereo unspecified)	HIF act 152
CCOC(=O)C(C(C)=O)C(c1ccc(OC)cc1)C(C(C)=O)C(=O)OCC (stereo unspecified)	none
CCOC(=O)c1sc(NC(=S)NC(=O)C23CC4CC(CC(C4)C2)C3)cc1C	none
CC(=O)c1ccc(NC(=S)Nc2ccc(Br)c(Cl)c2)cc1	LANA-H2B inh 35.8
CCOC(=O)c1c(C)oc2cc(Cl)c(O)c(CN(C)C)c12	none
COc1cc(C(=O)NCCCn2ccnc2)cc(OC)c1OC	LANA-H2B inh 11.4
COc1ccccc1NC(=O)/C(=C\c1cccs1)NC(=O)c1ccco1	LANA-H2B inh active
O=C(Nc1ncccc1O)c1ccc2c(c1)OCCO2	HIF act 12 (no result: HDAC3 inhib)
Cc1ccc(S(=O)(=O)NCCNS(=O)(=O)c2ccc(C)cc2)cc1	LANA-H2B inh 19
Cc1ccc(S(=O)(=O)NNC(=O)CCCCC(=O)NNS(=O)(=O)c2ccc(C)cc2)cc1	LANA-H2B inh 7.7
CCOC(=O)COn1c(=O)c(-c2cccs2)[n+]([O-])c2ccccc21	HDAC3 inhib 52.6
CC(C)(C)NC(=O)COC(=O)c1ccc(Cl)nc1	HIF act 71.0
CCCCCOc1ccc(NC(=O)C2OC3OC(C)(C)OC3C3OC(C)(C)OC23)cc1 (stereo unspecified)	none
COC(=O)NC1(C(F)(F)F)C(=O)Nc2c1c(=O)n(C)c(=O)n2C (stereo unspecified)	none
O=C(NCc1cccs1)c1cc(-c2cccs2)on1	none
Cn1cccc1/C=N/n1c(-c2ccccc2)n[nH]c1=S	none
COc1ccccc1-c1ccc(=O)n(CC(=O)NCc2ccco2)n1	LANA-H2B inh 37
COC(=O)[C@@]1(Cc2ccccc2)[C@H]2C(=O)N(C)C(=O)[C@H]2[C@H]2CN=C(SCc3ccc(C)cc3)N21	none (no result: LANA-H2B inh, HDAC3 inhib, HIF act)
CCOc1ccc(-c2cn(-c3ccc(OC)cc3)c(SC)n2)cc1	none
CCOC(=O)CNC(=O)CSc1nnc(Cn2cnc3ccccc32)n1C	HIF act 12.3
Cc1ccccc1CC1(CO)CCCN(C(=O)CCCN2CCCCC2=O)C1 (stereo unspecified)	LANA-H2B inh 83.1
O=C(Nc1ccc(C(=O)NC2CCCCC2)cc1)c1cccnc1	LANA-H2B inh 14
CCN(CC(=O)Nc1ccc(OC)cc1)C(=O)c1cc(S(=O)(=O)N(C)C)ccc1N1CCCC1	none
CC(C)[C@H](NC(=O)c1ccccc1)C(=O)NC1=NCCS1	none (no result: HIF act)
CC(C)c1nnc(NC(=O)CCC(=O)NC2CCCCCC2)s1	none
Cc1sc2ncnc(-n3cnc4ccccc43)c2c1C	LANA-H2B inh 83.2
COc1cc(C(=O)Nc2nnc(CC(=O)N3CCOCC3)s2)cc(OC)c1OC	LANA-H2B inh 16.6
C/C(=N\NC(=O)c1cc(-c2cccnc2)nc2ccccc12)c1ccccc1O	HIF act 17.6
CCOC(=O)C1CCCN(C(=O)c2ccc3nc(-c4ccccc4)c(-c4ccccc4)nc3c2)C1 (stereo unspecified)	HIF act 16.7
Cc1cccc(CSc2nnc(CCCCCNC(=O)OC(C)(C)C)o2)c1	none
O=C(N/N=C/c1cc(Br)c(O)c(Br)c1O)c1ccc2c(c1)OCCO2	HDAC3 inhib inconclusive
CCOC(=O)C1=CN(Cc2cccc(-c3ccc(F)cc3)c2)S(=O)(=O)N(C)C1C (stereo unspecified)	none (no result: LANA-H2B inh, HDAC3 inhib, HIF act)
CSCCC(NS(=O)(=O)c1ccccc1F)C(=O)NC(C)c1ccccc1 (stereo unspecified)	none
CCOC(=O)c1sc(NC(=S)NC(=O)C2CC2)cc1C	HIF act 72
O=S(=O)(NC1CCCCCC1)c1cccc2cccnc12	LANA-H2B inh 182
CC(Sc1nnc(COc2ccc([N+](=O)[O-])cc2)n1C)C(=O)O (stereo unspecified)	HIF act 93
CCCCc1ccc(N=N/C(C(=O)Nc2ccc(NC(C)=O)cc2OC)=C(/C)O)cc1	LANA-H2B inh 47.3
CCN(CC)c1ccc2c(C)c(Cl)c(=O)oc2c1	none
Cc1ccc(-c2nnc(Sc3nc4ccccc4o3)c3ccccc23)cc1	HIF act 94
Cc1ccc(S(=O)(=O)ON2C(=O)c3ccccc3C2=O)c(C)c1	HDAC3 inhib 59 (no result: HIF act)
OC(CNCC1CCCO1)Cn1c2ccc(Cl)cc2c2cc(Cl)ccc21 (stereo unspecified)	none
Clc1ccc(CSc2nnc(-c3ccccn3)n2Cc2ccco2)c(Cl)c1	none
CC(NC(=O)CNC(=O)c1sc2ccccc2c1Cl)c1cccnc1 (stereo unspecified)	LANA-H2B inh 21.9
